Here are results for eight compounds from PubChem BioAssay (NCI).

SMILES strings stand for the structures. The panel holds about 83,000 compounds, 20% with a hit somewhere; the sample as a whole holds those more often.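 Negative percent growth values reflect cell death: -40 means 40% of the cells present at the start died, and -100 means all died.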 Values without a mark were called inactive. Active and inactive are the calls of the source. How the source made its calls: active means growth percent below 10; inactive means the rest.

Test systems include SK-MEL-2 melanoma; EKVX NSCLC; SN12C renal; UO-31 renal; TK-10 renal; ACHN renal; CAKI-1 renal; A498 renal; MOLT-4 leukemia; SR leukemia; RPMI-8226 leukemia; OVCAR-8 ovarian; OVCAR-5 ovarian; OVCAR-4 ovarian; SK-OV-3 ovarian; IGROV1 ovarian; OVCAR-3 ovarian; HS 578T breast; NCI/ADR-RES ovarian.
Common to all, as to assay: NCI-60 one-dose screen, 48 h (100 = growth as untreated, 0 = no growth, -100 = all killed)
Common to all, as to conditions: 10 µM unless noted

Consider `CCN(CC)CCN1C(=O)c2c(c(C)c3c(oc4cc(O)ccc43)c2C)C1=O`, for which the growth was 108% in the test on SK-MEL-2 melanoma; 103% in the test with EKVX NSCLC; 86.9% in the test with SN12C renal; 69.2% with UO-31 renal; -92.3% (active) with TK-10 renal; 49.5% in the test on ACHN renal. The growth with CAKI-1 renal is -92.5% (active); in the test on A498 renal, 101%; in the test with MOLT-4 leukemia it was -33.6% (active); in the test on SR leukemia it was -25.3% (active); with RPMI-8226 leukemia it was -36.3% (active); in the test on OVCAR-8 ovarian, -62.6% (active). Besides, the growth in the test with OVCAR-5 ovarian was -38.5% (active); in the test on OVCAR-4 ovarian, -34.4% (active); in the test on SK-OV-3 ovarian, 108%; in the test on IGROV1 ovarian, 91.9%; with OVCAR-3 ovarian, -88% (active); in the test on HS 578T breast it was 87.7%. Further, the growth in the test with NCI/ADR-RES ovarian is 78%.
As to `CCN(CC)c1nc(SCC(=O)Nc2nc3ccc(C)cc3s2)nc(-c2ccccc2)c1C#N`, the growth with SK-MEL-2 melanoma was 92%; in the test with EKVX NSCLC, 81%; in the test with SN12C renal it was 94%; in the test with UO-31 renal, 68.8%; with TK-10 renal it was 94.6%; with ACHN renal, 94.8%. Besides, the growth with CAKI-1 renal was 75.4%; in the test on A498 renal it was 81%; in the test on MOLT-4 leukemia, 79.7%; in the test on SR leukemia, 2.23% (active); in the test on RPMI-8226 leukemia, 61.4%; with OVCAR-8 ovarian, 89.5%. Further, the growth was 77.4% with OVCAR-5 ovarian; 80.7% in the test with OVCAR-4 ovarian; 93.7% in the test with SK-OV-3 ovarian; 65.7% with IGROV1 ovarian; 93.2% in the test on OVCAR-3 ovarian; 83.4% in the test with HS 578T breast. For the same compound, in the test on NCI/ADR-RES ovarian, the growth was 96.4%.
With `N#CC1=C(NC=O)Oc2c(ccc3ccccc23)C1c1ccccc1` (stereo not given), the growth in the test on SK-MEL-2 melanoma is 29%; in the test on EKVX NSCLC it was 67.8%; in the test with SN12C renal, 39.7%; with UO-31 renal, 41%; in the test with TK-10 renal it was 54.6%; with ACHN renal, 43.4%. The growth in the test with CAKI-1 renal was 26.5%; in the test on A498 renal it was 22.9%; with MOLT-4 leukemia, 39.5%; in the test with SR leukemia it was 22.9%; with RPMI-8226 leukemia it was 19.1%; in the test with OVCAR-8 ovarian, 23.6%. The growth is 88.9% with OVCAR-5 ovarian; 64.5% in the test with OVCAR-4 ovarian; 16.3% in the test on SK-OV-3 ovarian; 38.6% in the test with IGROV1 ovarian; 3.87% (active) with OVCAR-3 ovarian; 11.3% in the test on HS 578T breast. Besides, the growth in the test on NCI/ADR-RES ovarian is 20.4%.
Consider `NS(=O)(=O)c1cnccc1Oc1cccc2cccnc12`, for which the growth with SK-MEL-2 melanoma was 107%; in the test with EKVX NSCLC, 97.1%; with SN12C renal, 99.4%; in the test on UO-31 renal, 78.3%; in the test with TK-10 renal, 107%; with ACHN renal, 102%. Moreover, the growth in the test with CAKI-1 renal is 111%; with A498 renal it was 99.1%; in the test on MOLT-4 leukemia, 93%; with SR leukemia, 86%; with RPMI-8226 leukemia, 88.4%; in the test on OVCAR-8 ovarian it was 54.1%. The growth was 82.9% with OVCAR-5 ovarian; 118% in the test on OVCAR-4 ovarian; 77.8% with SK-OV-3 ovarian; 113% with OVCAR-3 ovarian; 88.7% in the test with HS 578T breast; 107% in the test on NCI/ADR-RES ovarian.
With `C=C(C)[C@@H]1CC[C@]2(C(=O)NC3CCCCC3)CC[C@]3(C)[C@H](CC[C@@H]4[C@@]5(C)CCCNC(C)(C)[C@@H]5CC[C@]43C)[C@@H]12`, the growth with SK-MEL-2 melanoma was 35%; in the test with EKVX NSCLC, 77.6%; with SN12C renal it was 61.6%; in the test with UO-31 renal, 61.5%; with TK-10 renal, 86.5%; in the test with ACHN renal it was 51%. The growth with CAKI-1 renal was 26.4%; with A498 renal it was 68.7%; in the test with MOLT-4 leukemia, -2.14% (active); in the test with SR leukemia, -22.5% (active); with RPMI-8226 leukemia it was -32.5% (active); in the test with OVCAR-8 ovarian, -16.7% (active). Moreover, the growth in the test on OVCAR-5 ovarian was 82.8%; with OVCAR-4 ovarian, 44.6%; in the test with SK-OV-3 ovarian it was 95.8%; in the test on IGROV1 ovarian, 55.1%; with OVCAR-3 ovarian it was 64.8%; with HS 578T breast, 78.8%. Also, in the test with NCI/ADR-RES ovarian, the growth was 57.7%.
For `COc1cc(-c2n/c(=C\c3c(O)[nH]c4ccc(Cl)cc34)cc3c2=Nc2ccccc2-3)cc(OC)c1OC`, the growth in the test with SK-MEL-2 melanoma was 36%; in the test on EKVX NSCLC, 38.6%; in the test with SN12C renal, -27.5% (active); in the test on UO-31 renal, -54.3% (active); in the test with TK-10 renal it was -7.12% (active); in the test with ACHN renal, -44.8% (active). The growth was 13.2% in the test with CAKI-1 renal; 52.4% in the test with A498 renal; 10.2% in the test with MOLT-4 leukemia; 0.372% (active) in the test with SR leukemia; 15.5% in the test on RPMI-8226 leukemia; 3.95% (active) in the test with OVCAR-8 ovarian. The growth in the test with OVCAR-5 ovarian is 88.6%; in the test with OVCAR-4 ovarian it was -41.8% (active); in the test with SK-OV-3 ovarian it was -14.2% (active); in the test on IGROV1 ovarian, -18.3% (active); in the test with OVCAR-3 ovarian, -57.4% (active); in the test on HS 578T breast, 20.9%. In the test on NCI/ADR-RES ovarian, the growth was 15.1%.
With `CCN(CC)CCn1nc2c3c(cccc3c1=O)-c1ccccc1-2`, the growth in the test on SK-MEL-2 melanoma is 32.8%; in the test on EKVX NSCLC, 40.7%; in the test on SN12C renal it was 15.5%; in the test with UO-31 renal, 6.26% (active); in the test with TK-10 renal, 26.4%; with ACHN renal, -41.7% (active). Moreover, the growth in the test with CAKI-1 renal is 18.1%; in the test on A498 renal it was 24.3%; in the test on MOLT-4 leukemia it was 4.13% (active); in the test on SR leukemia, 4.64% (active); in the test on RPMI-8226 leukemia, 24.9%; with OVCAR-8 ovarian, 23.3%. Further, the growth in the test on OVCAR-5 ovarian is 33.9%; with OVCAR-4 ovarian, 51.6%; in the test with SK-OV-3 ovarian, 7.24% (active); in the test with IGROV1 ovarian, 15.6%; in the test on HS 578T breast it was 76.1%; in the test with NCI/ADR-RES ovarian, 35.1%.
As to `COc1ccc2occ(C3=C(c4c[nH]c5ccccc45)C(=O)N(O)C3=O)c2c1`, the growth is 102% with SK-MEL-2 melanoma; 93.1% with EKVX NSCLC; 95.9% in the test with SN12C renal; 61.9% in the test with UO-31 renal; 126% in the test with TK-10 renal; 95.3% with ACHN renal. Moreover, the growth was 83.6% in the test on CAKI-1 renal; 118% with A498 renal; 102% in the test on MOLT-4 leukemia; 57.2% in the test with SR leukemia; 66.7% in the test with RPMI-8226 leukemia; 90.5% with OVCAR-8 ovarian. The growth is 104% in the test with OVCAR-5 ovarian; 112% in the test with OVCAR-4 ovarian; 88.7% with SK-OV-3 ovarian; 91.3% in the test on IGROV1 ovarian; 98.9% with OVCAR-3 ovarian; 95.7% with HS 578T breast. In addition, the growth in the test with NCI/ADR-RES ovarian is 99.1%.
